Some test systems named below: NCI-H23 lung; NCI-H226 lung; NCI-H322M lung; HOP-62 NSCLC; NCI-H460 lung; HOP-92 NSCLC; NCI-H522 lung; A549/ATCC NSCLC; 786-0 renal; COLO 205 colon.
Assay in all cases: NCI-60 one-dose screen, 48 h (100 = growth as untreated, 0 = no growth, -100 = all killed)
Holding throughout (conditions): 10 µM unless noted

This is part of a sample that, as a whole, favours compounds with a hit. Of some 83,000 tested, about 20% had one in any assay.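 Activity criterion: percent growth below 10, measured after cells in 96-well plates were exposed to a single compound concentration for 48 hours.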 Unmarked numbers belong to inactive results. Active and inactive are the calls of the source.

Consider `C=C1C(=O)O[C@H]2[C@H]1CC/C(COC(=O)c1ccccc1)=C\CC[C@@]1(C)O[C@@H]21`, for which the growth with NCI-H23 lung was 45%; in the experiment with NCI-H226 lung it was -37.2% (active); with NCI-H322M lung, 59.3%; in the experiment with HOP-62 NSCLC it was 36.6%; with NCI-H460 lung it was 38%; with HOP-92 NSCLC, -41.9% (active). Further, the growth in the experiment with NCI-H522 lung is -77.7% (active); in the experiment on A549/ATCC NSCLC it was 23.3%; in the experiment on 786-0 renal it was -59.2% (active); with COLO 205 colon, -64.7% (active).
`COc1ccccc1P(c1ccccc1OC)c1ccccc1OC`: the growth in the experiment with NCI-H23 lung is 250%; with NCI-H226 lung, 105%; in the experiment with NCI-H322M lung it was 87.5%; with HOP-62 NSCLC it was 113%; with NCI-H460 lung it was 94.8%; in the experiment with HOP-92 NSCLC it was 70%. Besides, the growth in the experiment with NCI-H522 lung was 92.4%; in the experiment on A549/ATCC NSCLC, 82.2%; in the experiment on 786-0 renal, 106%; in the experiment with COLO 205 colon, 87.1%.
In the case of `Cc1cc(O[C@@H]2O[C@@H](C)[C@H](O)[C@@H](O)[C@H]2O)c2c3c(c(O[C@@H]4O[C@@H](C)[C@H](O)[C@@H](O)[C@H]4O)cc2c1)C(=O)c1c(O)cccc1C3=O`, the growth is 95.4% in the experiment with NCI-H23 lung; 52.1% in the experiment with NCI-H226 lung; 95.4% with NCI-H322M lung; 77.4% in the experiment on HOP-62 NSCLC; 84.8% in the experiment with NCI-H460 lung; 76.1% with HOP-92 NSCLC. In addition, the growth in the experiment on NCI-H522 lung was 64.8%; in the experiment with A549/ATCC NSCLC, 76.8%; in the experiment with 786-0 renal, 24.4%; in the experiment with COLO 205 colon, 94.5%.
`COc1ccc(-c2cc(-c3nnc(SC/C(=N\O)c4ccccc4)n3-c3ccccc3)c3ccccc3n2)cc1`: the growth in the experiment on NCI-H23 lung was 94.6%; in the experiment with NCI-H226 lung it was 96.2%; with NCI-H322M lung, 101%; with HOP-62 NSCLC it was 91.1%; with NCI-H460 lung, 104%; in the experiment on HOP-92 NSCLC, 94.8%. Also, the growth with NCI-H522 lung is 87.2%; in the experiment on A549/ATCC NSCLC, 96.8%; in the experiment with 786-0 renal, 113%; with COLO 205 colon it was 91.1%.
Consider `COc1ccc(CNc2nc3ccccc3c3c(=O)c4ccccc4sc23)cc1OC`, for which the growth in the experiment with NCI-H23 lung is 80.9%; in the experiment on NCI-H226 lung, 75.6%; in the experiment on NCI-H322M lung, 80.6%; in the experiment on HOP-62 NSCLC, 79.8%; in the experiment with NCI-H460 lung, 63.3%; in the experiment with HOP-92 NSCLC it was 42.8%. Also, the growth in the experiment on NCI-H522 lung was 77.4%; with A549/ATCC NSCLC, 61.6%; with 786-0 renal, 76.8%; in the experiment on COLO 205 colon, 79.4%.
Regarding `COc1cccc(-c2nc3sccn3c2-c2ccnc(NCCNC(=O)Nc3cccc(C(F)(F)F)c3)n2)c1`, the growth in the experiment with NCI-H23 lung was 83.8%; with NCI-H226 lung, 94.9%; with NCI-H322M lung, 81.3%; with HOP-62 NSCLC, 98.9%; in the experiment with NCI-H460 lung it was 45.1%; in the experiment with HOP-92 NSCLC it was 92.4%. For the same molecule, the growth in the experiment on NCI-H522 lung was 47.7%; in the experiment with A549/ATCC NSCLC it was 44.4%; in the experiment with 786-0 renal it was 65.6%; in the experiment on COLO 205 colon it was 57.6%.
Regarding `COc1cc(-c2nc(SCC(=O)Nc3ccc(C(C)=O)cc3)[nH]c(=O)c2C#N)cc(OC)c1OC`, the growth with NCI-H23 lung is 38.4%; in the experiment on NCI-H226 lung it was 58.5%; in the experiment on NCI-H322M lung, 45.3%; in the experiment on HOP-62 NSCLC, 20.7%; with NCI-H460 lung, 5.79% (active); in the experiment with HOP-92 NSCLC, 10.3%. Moreover, the growth is -14.5% (active) in the experiment with NCI-H522 lung, 19.8% in the experiment on A549/ATCC NSCLC, 35.5% in the experiment with 786-0 renal and -16.2% (active) with COLO 205 colon.
`Nc1nc(=S)ss1`: the growth in the experiment with NCI-H23 lung is 98.7%; with NCI-H226 lung it was 103%; with NCI-H322M lung, 100%; with HOP-62 NSCLC, 97.3%; with NCI-H460 lung, 110%; with HOP-92 NSCLC it was 98.7%. For the same molecule, the growth in the experiment with NCI-H522 lung was 94.2%; in the experiment on A549/ATCC NSCLC, 97.5%; in the experiment on 786-0 renal, 107%; in the experiment on COLO 205 colon, 112%.
Regarding `COc1ccc(C(=O)NC(=O)Nc2ccc3c(c2)NC(=O)/C3=C\c2[nH]c(C)c(CCC(=O)O)c2C)c(F)c1`, the growth is 40.4% in the experiment with NCI-H23 lung; 45% in the experiment on NCI-H226 lung; 50.7% with NCI-H322M lung; 19.8% in the experiment with HOP-62 NSCLC; 17.1% in the experiment on NCI-H460 lung; 83.5% in the experiment on HOP-92 NSCLC. For the same molecule, the growth in the experiment on NCI-H522 lung is 26.8%; with A549/ATCC NSCLC, 7.84% (active); in the experiment on 786-0 renal, 31.2%; in the experiment on COLO 205 colon it was 37.5%.
In the case of `O=C(CSc1nnc(-c2ccc(Cl)cc2)o1)Nc1ccc(C(=O)/C=C/c2ccccc2)cc1`, the growth in the experiment on NCI-H23 lung is 93.3%; in the experiment with NCI-H226 lung it was 107%; in the experiment with NCI-H322M lung it was 90.5%; in the experiment on HOP-62 NSCLC, 107%; in the experiment with NCI-H460 lung, 97.7%; in the experiment on HOP-92 NSCLC, 106%. The growth is 86.7% in the experiment with NCI-H522 lung, 96% with A549/ATCC NSCLC, 97.8% with 786-0 renal and 116% in the experiment on COLO 205 colon.
Regarding `COC(=O)Nc1nc2ccc(Sc3ccccc3)cc2[nH]1`, the growth in the experiment on NCI-H23 lung is 32.7%; with NCI-H226 lung, 19.9%; in the experiment on NCI-H322M lung it was 55.4%; in the experiment with HOP-62 NSCLC it was 29.4%; in the experiment on NCI-H460 lung it was 6.37% (active); in the experiment on HOP-92 NSCLC it was 54.2%. For the same molecule, the growth in the experiment with NCI-H522 lung was 13.4%; in the experiment on A549/ATCC NSCLC it was 13.4%; in the experiment with 786-0 renal, 33.7%; in the experiment on COLO 205 colon, -14.7% (active).
On to `CCn1c(C)nc([N+](=O)[O-])c1Sc1nc(N)nc2nc[nH]c12`, for which the growth in the experiment on NCI-H23 lung was 28.8%; with NCI-H226 lung it was 44.3%; in the experiment with NCI-H322M lung it was 50.9%; in the experiment on HOP-62 NSCLC it was 24.9%; in the experiment on NCI-H460 lung, 10.7%; in the experiment with HOP-92 NSCLC, 54.9%. Besides, the growth in the experiment with NCI-H522 lung was 42.6%; in the experiment with A549/ATCC NSCLC it was 53.9%; with 786-0 renal it was 24.6%; in the experiment on COLO 205 colon, 67.9%.
As to `CC(=O)c1cc2c(c(O)c1C)C(=O)C(=O)c1c(O)cccc1-2`, the growth in the experiment with NCI-H23 lung was -15.3% (active); in the experiment with NCI-H226 lung, -69.7% (active); in the experiment on NCI-H322M lung it was -83.6% (active); with HOP-62 NSCLC it was -78.5% (active); with NCI-H460 lung, -57.6% (active); in the experiment with HOP-92 NSCLC it was -43.9% (active). Besides, the growth with NCI-H522 lung is -62.4% (active); with A549/ATCC NSCLC, -66.8% (active); in the experiment on 786-0 renal, -78.6% (active); in the experiment with COLO 205 colon, -75.4% (active).

Values taken from PubChem BioAssay (NCI).
